From PMC7862700, “An all-to-all approach to the identification of sequence-specific readers for epigenetic DNA modifications on cytosine” come the findings set out here.

Assay in all cases: DAPPL (digital affinity profiling via proximity ligation, sequencing); 10 mM Tris-HCl pH 7.5, 50 mM NaCl, 1 mM DTT, 4% glycerol, room temperature, 30 min; GST-TFs on glutathione beads, 16-mer random dsDNA library, 0.1% formaldehyde crosslink after washing; high values mean tight binding
For experiment [1], the target named is T1, FEV (Homo sapiens, UniProt Q99581 1-238).
T1 sequence: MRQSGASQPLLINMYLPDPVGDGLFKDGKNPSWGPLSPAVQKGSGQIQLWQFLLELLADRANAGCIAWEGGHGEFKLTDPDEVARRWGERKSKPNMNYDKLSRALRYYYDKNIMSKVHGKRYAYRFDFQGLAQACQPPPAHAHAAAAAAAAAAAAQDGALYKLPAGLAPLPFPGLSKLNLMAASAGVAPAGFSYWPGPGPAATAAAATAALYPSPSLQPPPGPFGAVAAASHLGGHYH
To be noted: protein: recombinant; tags: N-terminal GST; dsDNA, one strand shown. The essentials:
(§1)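 Each value of binding signal is a hexamer's read frequency for a factor divided by the same hexamer's frequency in the tag-only sample. Barcoded, bead-captured GST fusions of human transcription factors made in yeast were pooled with that sample and incubated with 200 nmole of a random double-stranded 16-mer DNA library in Tris/NaCl/DTT/glycerol buffer at room temperature for 30 min. Washing, 0.1% formaldehyde crosslinking, proximity ligation, PCR and Illumina NextSeq500 sequencing followed.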

Experiment [2] addresses ETV5 (Homo sapiens, UniProt P41161 1-510). As to conditions: protein: recombinant; tags: N-terminal GST; dsDNA, one strand shown. In short, it runs like this:
as §1

Experiment [3] addresses HSF1 (Homo sapiens, UniProt Q00613 1-529). As to conditions: protein: recombinant; tags: N-terminal GST; chain copies: 3; dsDNA, one strand shown. The essentials:
as §1

In experiment [4] the target is T2, SPIC (Homo sapiens, UniProt Q8N5J4 1-248).
T2 sequence: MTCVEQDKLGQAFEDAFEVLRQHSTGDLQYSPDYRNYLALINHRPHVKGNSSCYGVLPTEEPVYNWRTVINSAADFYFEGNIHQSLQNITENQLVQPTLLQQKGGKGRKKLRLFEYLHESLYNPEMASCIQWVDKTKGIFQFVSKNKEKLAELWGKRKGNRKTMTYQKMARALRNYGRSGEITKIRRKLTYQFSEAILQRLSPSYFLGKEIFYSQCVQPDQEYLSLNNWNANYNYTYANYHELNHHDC
To be noted: protein: recombinant; tags: N-terminal GST; dsDNA, one strand shown. In short, it runs like this: as §1

In experiment [5] the target is ELF4 (Homo sapiens, UniProt Q99607 1-663). To be noted: protein: recombinant; tags: N-terminal GST; dsDNA, one strand shown. The essentials: as §1
For experiment [6], the target named is T3, ELK4 (Homo sapiens, UniProt P28324-2 1-405).
T3 sequence: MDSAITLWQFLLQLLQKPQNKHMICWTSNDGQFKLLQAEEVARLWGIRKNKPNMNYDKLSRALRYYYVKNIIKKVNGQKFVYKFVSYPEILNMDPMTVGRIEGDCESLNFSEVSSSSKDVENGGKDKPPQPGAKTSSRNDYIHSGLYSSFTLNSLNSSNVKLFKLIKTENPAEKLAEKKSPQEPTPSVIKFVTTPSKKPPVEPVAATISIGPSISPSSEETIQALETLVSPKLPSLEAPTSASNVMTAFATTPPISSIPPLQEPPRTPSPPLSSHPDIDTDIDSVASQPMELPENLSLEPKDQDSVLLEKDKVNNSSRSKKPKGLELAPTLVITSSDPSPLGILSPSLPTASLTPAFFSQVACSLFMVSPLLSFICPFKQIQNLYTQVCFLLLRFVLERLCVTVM
To be noted: protein: recombinant; tags: N-terminal GST; dsDNA, one strand shown. In short, it runs like this:
as §1

Experiment [7] deals with T4, ETV2 (Homo sapiens, UniProt O00321 1-342).
T4 sequence: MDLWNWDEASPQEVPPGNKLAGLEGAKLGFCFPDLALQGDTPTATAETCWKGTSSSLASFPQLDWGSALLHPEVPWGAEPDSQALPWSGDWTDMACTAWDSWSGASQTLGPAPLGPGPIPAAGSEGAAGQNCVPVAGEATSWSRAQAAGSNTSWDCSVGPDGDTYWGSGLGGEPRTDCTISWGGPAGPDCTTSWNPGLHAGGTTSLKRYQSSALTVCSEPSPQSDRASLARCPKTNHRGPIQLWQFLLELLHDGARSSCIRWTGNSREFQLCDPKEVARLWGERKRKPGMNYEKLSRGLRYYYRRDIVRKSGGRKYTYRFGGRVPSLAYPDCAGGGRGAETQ
To be noted: protein: recombinant; tags: N-terminal GST; dsDNA, one strand shown. In short, it runs like this: as §1

Experiment [8] has as its target T5, ELF3 (Homo sapiens, UniProt P78545 1-371).
T5 sequence: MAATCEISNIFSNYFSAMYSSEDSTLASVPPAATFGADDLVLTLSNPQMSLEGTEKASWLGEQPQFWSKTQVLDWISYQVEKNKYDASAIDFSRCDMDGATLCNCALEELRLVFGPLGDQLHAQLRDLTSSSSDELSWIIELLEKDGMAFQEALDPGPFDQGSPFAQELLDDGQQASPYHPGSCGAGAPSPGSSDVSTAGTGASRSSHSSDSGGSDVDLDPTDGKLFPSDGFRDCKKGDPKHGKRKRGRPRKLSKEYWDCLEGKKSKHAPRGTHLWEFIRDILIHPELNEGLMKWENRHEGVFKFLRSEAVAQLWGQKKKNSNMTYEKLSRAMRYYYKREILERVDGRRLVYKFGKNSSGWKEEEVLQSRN
As to conditions: protein: recombinant; tags: N-terminal GST; dsDNA, one strand shown. The essentials:
as §1

Experiment [9] addresses CRX (Homo sapiens, UniProt O43186 1-299). To be noted: protein: recombinant; tags: N-terminal GST; dsDNA, one strand shown. The essentials:
as §1

In experiment [10] the target is ETV1 (Homo sapiens, UniProt P50549 1-477). To be noted: protein: recombinant; tags: N-terminal GST; dsDNA, one strand shown. The essentials: as §1
Experiment [11] has as its target T6, ERF (Homo sapiens, UniProt P50548 1-548).
T6 sequence: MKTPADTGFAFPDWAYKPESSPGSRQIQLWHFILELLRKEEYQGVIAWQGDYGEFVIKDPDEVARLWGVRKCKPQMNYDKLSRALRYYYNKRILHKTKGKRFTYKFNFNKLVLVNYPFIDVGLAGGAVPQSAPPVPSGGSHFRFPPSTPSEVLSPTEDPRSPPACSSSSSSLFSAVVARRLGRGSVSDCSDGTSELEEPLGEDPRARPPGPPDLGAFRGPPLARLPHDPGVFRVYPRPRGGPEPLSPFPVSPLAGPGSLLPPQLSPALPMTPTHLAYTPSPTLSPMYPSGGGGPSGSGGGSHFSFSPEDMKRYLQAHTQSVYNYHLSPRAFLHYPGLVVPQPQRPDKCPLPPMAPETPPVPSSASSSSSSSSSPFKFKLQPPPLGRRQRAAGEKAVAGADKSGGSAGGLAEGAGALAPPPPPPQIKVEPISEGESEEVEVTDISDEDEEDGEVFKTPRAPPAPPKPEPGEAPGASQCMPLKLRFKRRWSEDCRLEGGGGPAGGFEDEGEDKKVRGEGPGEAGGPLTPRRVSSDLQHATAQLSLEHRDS
As to conditions: protein: recombinant; tags: N-terminal GST; dsDNA, one strand shown. The essentials:
as §1

The target in experiment [12] is T7, ETV3L (Homo sapiens, UniProt Q6ZN32 1-361).
T7 sequence: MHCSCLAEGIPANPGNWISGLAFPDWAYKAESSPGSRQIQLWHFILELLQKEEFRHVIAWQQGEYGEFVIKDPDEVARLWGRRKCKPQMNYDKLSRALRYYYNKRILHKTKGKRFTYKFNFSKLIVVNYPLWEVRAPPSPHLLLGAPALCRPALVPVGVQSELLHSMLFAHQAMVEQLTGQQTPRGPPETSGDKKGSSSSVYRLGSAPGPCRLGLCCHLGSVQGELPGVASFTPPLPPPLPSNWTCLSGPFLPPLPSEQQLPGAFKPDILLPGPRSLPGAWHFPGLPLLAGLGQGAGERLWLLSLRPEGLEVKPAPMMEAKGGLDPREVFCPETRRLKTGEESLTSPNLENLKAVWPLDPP
To be noted: protein: recombinant; tags: N-terminal GST; dsDNA, one strand shown. In short, it runs like this: as §1

In experiment [13] the target is T8, ETS2 (Homo sapiens, UniProt P15036 1-469).
T8 sequence: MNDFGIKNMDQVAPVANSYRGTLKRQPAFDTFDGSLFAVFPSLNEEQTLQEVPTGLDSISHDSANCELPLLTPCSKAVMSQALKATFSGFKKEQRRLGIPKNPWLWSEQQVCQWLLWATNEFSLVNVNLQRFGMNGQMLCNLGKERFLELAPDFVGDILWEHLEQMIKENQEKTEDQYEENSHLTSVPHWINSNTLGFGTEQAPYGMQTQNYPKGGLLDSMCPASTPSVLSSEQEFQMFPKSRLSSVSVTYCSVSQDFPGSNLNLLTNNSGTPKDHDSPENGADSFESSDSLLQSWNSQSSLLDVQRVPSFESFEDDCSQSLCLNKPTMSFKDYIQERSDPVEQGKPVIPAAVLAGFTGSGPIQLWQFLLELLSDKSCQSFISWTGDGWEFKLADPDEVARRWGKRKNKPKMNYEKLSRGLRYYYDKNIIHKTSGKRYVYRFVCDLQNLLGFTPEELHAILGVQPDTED
As to conditions: protein: recombinant; tags: N-terminal GST; dsDNA, one strand shown. The essentials:
as §1

Experiment [14] has as its target T9, SPDEF (Homo sapiens, UniProt O95238 1-335).
T9 sequence: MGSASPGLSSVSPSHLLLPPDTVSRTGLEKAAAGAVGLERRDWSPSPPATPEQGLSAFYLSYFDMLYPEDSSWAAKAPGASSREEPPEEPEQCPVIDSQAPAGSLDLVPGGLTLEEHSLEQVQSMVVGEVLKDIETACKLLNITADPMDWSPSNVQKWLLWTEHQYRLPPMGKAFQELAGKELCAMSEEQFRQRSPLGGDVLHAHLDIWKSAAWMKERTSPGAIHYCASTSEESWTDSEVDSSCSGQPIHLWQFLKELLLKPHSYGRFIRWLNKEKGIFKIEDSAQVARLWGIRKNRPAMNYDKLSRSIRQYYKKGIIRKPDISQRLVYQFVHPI
To be noted: protein: recombinant; tags: N-terminal GST; dsDNA, one strand shown. In short, it runs like this:
as §1

The target of experiment [15] is T10, ETV7 (Homo sapiens, UniProt Q9Y603 1-341).
T10 sequence: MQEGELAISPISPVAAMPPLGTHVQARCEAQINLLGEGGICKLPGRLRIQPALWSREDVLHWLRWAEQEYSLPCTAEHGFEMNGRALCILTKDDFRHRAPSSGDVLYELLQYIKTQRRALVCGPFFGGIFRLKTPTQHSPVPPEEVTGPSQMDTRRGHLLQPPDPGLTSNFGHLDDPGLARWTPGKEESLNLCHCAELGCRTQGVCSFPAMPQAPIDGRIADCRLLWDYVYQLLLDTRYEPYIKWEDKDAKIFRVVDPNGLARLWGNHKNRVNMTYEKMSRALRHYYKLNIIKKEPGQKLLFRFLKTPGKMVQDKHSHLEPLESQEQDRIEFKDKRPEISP
As to conditions: protein: recombinant; tags: N-terminal GST; dsDNA, one strand shown. The essentials: as §1

Experiment [16] has as its target T11, ELF5 (Homo sapiens, UniProt Q9UKW6-2 1-255).
T11 sequence: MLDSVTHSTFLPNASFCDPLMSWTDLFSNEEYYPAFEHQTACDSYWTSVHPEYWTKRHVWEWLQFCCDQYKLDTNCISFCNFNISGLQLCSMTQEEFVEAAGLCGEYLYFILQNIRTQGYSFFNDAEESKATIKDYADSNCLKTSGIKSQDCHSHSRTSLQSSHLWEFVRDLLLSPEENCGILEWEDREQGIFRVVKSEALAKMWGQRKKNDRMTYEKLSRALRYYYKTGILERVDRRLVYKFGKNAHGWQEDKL
To be noted: protein: recombinant; tags: N-terminal GST; dsDNA, one strand shown. In short, it runs like this: as §1

Experiment [17] addresses T12, ETV3 (Homo sapiens, UniProt P41162-2 1-143).
T12 sequence: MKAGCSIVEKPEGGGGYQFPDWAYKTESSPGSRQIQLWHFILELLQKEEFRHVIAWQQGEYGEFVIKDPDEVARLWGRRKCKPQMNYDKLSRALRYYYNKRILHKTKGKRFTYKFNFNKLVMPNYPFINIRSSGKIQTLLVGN
As to conditions: protein: recombinant; tags: N-terminal GST; dsDNA, one strand shown. In short, it runs like this: as §1

The target in experiment [18] is ETV6 (Homo sapiens, UniProt P41212 1-452). As to conditions: protein: recombinant; tags: N-terminal GST; dsDNA, one strand shown. In short, it runs like this: as §1
Chain of ETV6 (P41212 whole entry): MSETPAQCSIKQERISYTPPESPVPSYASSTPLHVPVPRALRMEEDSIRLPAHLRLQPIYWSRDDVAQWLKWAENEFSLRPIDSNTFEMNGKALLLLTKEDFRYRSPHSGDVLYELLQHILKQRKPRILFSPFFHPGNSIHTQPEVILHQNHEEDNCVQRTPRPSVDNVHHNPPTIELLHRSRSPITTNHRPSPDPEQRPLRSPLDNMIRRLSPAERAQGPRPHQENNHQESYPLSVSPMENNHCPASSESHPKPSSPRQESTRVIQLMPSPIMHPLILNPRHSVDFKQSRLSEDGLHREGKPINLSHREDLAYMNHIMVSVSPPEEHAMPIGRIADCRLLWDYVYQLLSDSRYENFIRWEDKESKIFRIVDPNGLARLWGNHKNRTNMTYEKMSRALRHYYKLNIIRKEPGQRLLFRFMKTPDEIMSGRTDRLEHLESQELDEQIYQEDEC

Chain of ETV5 (P41161 whole entry): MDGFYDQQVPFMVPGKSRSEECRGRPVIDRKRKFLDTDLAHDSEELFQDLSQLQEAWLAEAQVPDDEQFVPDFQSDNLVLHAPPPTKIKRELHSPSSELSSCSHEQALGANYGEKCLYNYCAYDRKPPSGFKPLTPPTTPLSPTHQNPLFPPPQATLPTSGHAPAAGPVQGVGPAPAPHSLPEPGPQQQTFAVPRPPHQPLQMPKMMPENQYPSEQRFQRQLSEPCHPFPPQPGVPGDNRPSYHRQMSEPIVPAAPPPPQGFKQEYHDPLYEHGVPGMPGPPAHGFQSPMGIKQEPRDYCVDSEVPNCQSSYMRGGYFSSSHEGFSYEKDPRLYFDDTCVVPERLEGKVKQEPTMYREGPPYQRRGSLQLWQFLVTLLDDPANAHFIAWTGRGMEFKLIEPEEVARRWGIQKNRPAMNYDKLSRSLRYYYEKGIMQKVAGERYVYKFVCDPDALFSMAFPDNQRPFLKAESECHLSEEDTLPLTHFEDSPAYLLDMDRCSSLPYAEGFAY
Chain of ELF4 (Q99607 whole entry): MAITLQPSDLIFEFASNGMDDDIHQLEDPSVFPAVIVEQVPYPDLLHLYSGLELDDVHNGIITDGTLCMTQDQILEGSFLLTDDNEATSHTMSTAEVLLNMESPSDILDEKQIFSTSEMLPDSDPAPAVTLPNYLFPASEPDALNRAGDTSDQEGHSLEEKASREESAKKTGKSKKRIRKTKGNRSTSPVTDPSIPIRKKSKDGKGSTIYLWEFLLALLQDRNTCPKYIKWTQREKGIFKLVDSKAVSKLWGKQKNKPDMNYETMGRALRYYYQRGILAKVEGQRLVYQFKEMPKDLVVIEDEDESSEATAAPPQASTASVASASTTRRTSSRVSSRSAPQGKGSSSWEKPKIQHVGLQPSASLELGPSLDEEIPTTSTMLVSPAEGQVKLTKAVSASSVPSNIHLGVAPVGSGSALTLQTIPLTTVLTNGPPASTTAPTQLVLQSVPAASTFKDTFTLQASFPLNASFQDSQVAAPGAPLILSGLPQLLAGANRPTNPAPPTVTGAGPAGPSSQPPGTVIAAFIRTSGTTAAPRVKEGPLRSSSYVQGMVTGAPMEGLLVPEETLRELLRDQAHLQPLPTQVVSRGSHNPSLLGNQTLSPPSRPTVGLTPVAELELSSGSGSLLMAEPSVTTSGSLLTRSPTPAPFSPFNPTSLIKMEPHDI
Chain of HSF1 (Q00613 whole entry): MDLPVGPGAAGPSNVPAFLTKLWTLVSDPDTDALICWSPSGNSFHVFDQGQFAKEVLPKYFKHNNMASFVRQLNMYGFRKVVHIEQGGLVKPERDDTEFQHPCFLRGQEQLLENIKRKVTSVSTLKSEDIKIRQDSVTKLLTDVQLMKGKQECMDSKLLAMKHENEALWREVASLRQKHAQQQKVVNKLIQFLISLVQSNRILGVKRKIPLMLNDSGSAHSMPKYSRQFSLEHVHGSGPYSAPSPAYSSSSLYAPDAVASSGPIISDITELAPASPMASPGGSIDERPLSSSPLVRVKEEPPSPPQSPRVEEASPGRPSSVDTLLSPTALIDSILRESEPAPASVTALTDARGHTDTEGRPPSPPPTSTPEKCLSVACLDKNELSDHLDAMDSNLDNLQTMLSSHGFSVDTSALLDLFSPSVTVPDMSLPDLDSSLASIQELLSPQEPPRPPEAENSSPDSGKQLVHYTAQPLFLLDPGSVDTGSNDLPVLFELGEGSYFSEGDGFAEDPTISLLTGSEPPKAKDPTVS
Chain of CRX (O43186 whole entry): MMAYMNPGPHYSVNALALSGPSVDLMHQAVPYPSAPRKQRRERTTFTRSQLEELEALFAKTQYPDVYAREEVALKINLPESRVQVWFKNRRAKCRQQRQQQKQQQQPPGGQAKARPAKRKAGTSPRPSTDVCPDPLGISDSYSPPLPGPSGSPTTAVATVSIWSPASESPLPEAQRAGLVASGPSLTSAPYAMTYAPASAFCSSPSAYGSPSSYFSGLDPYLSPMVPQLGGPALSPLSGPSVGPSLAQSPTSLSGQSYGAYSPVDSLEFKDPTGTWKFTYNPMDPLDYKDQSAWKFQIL
Chain of ETV1 (P50549 whole entry): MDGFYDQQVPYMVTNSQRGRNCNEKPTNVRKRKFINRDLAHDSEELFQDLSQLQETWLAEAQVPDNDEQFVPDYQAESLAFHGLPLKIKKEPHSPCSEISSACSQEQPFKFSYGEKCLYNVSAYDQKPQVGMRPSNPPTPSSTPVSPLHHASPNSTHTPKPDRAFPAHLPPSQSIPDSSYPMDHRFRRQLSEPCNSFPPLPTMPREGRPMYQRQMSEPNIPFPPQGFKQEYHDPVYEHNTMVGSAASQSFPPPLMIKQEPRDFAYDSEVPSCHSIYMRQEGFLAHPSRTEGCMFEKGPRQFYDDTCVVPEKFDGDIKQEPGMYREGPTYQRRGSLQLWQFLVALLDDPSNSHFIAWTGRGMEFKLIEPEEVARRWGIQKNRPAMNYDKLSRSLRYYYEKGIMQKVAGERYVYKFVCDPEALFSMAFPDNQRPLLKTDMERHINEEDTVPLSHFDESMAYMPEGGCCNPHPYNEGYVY

For TTGCCC, the binding signal in experiment [1] is 1.46 fold enrichment (6-mer frequency, TF over GST control); in experiment [2] it was 1.32 fold enrichment (6-mer frequency, TF over GST control); in [3] it was 1.2 fold enrichment (6-mer frequency, TF over GST control); in experiment [4], 1.28 fold enrichment (6-mer frequency, TF over GST control); in experiment [5] it was 1.4 fold enrichment (6-mer frequency, TF over GST control); in experiment [6], 1.42 fold enrichment (6-mer frequency, TF over GST control). Also, the binding signal in experiment [7] was 1.25 fold enrichment (6-mer frequency, TF over GST control); in experiment [8], 1.33 fold enrichment (6-mer frequency, TF over GST control); in experiment [9], 1.2 fold enrichment (6-mer frequency, TF over GST control); in [10] it was 1.22 fold enrichment (6-mer frequency, TF over GST control); in experiment [11] it was 1.3 fold enrichment (6-mer frequency, TF over GST control); in experiment [12] it was 1.41 fold enrichment (6-mer frequency, TF over GST control). In addition, the binding signal in experiment [13] was 1.43 fold enrichment (6-mer frequency, TF over GST control); in experiment [14] it was 1.38 fold enrichment (6-mer frequency, TF over GST control); in experiment [15] it was 1.38 fold enrichment (6-mer frequency, TF over GST control); in experiment [16], 1.22 fold enrichment (6-mer frequency, TF over GST control); in [17] it was 1.35 fold enrichment (6-mer frequency, TF over GST control); in experiment [18] it was 1.23 fold enrichment (6-mer frequency, TF over GST control).
